In the library only some 7.1% were active in any assay of this set; here they are far more common.
SW480 rereplic: A quantitative high throughput screen for small molecules that induce DNA re-replication in SW480 colon adenocarcinoma cells; SW480 DNA re-replication, Hoechst DNA content imaging, 48 h; Potency, µM (highest dose often 46.1 µM), most hits filed as activators; 340,000 compounds, 1.8% hits; further: nearly all actives have a fitted effect of over 55% in size
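Image-based DNA-content assay: after two days of treatment, nuclei were labelled with the DNA dye Hoechst and imaged, and hits were compounds raising the count of nuclei showing high fluorescence intensity.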
MCF10A rereplic: A quantitative high throughput screen for small molecules that induce DNA re-replication in MCF 10a normal breast cells. 350,000 compounds, 2.9% hits. MCF 10A DNA re-replication, Hoechst nuclear intensity, 48 h. Potency, µM (doses to about 46.1 µM), actives largely listed as activators; further: nearly all actives have a fitted effect of over 50% in size
p53 reactivator: qHTS assay for re-activators of p53 using a Luc reporter. H1299 p53-A138V BP100-luciferase reporter, luminescence, 24 h. Potency, µM (doses to about 92.2 µM), most hits filed as activators. 320,000 compounds, 0.063% hits; further: nearly all actives have a fitted effect of over 45% in size
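p53-null H1299 cells stably carrying temperature-sensitive p53-A138V and a BP100-luciferase reporter were pinned with compounds (4-point, 1:5 series) and held 24 hrs at 37 deg C. Luminescence was read 10 min after detection reagent.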
ELG1 DNA repair: qHTS screen for small molecules that inhibit ELG1-dependent DNA repair in human embryonic kidney (HEK293T) cells expressing luciferase-tagged ELG1. 330,000 compounds, 2.3% hits. AID 504467, 2011. Potency, µM (highest dose often 46.1 µM), hits mostly inhibitors. HEK293T ELG1-luciferase reporter, luminescence, 16 h; DNA damage induced by 5-fluorouridine; further: nearly all actives have a fitted effect of over 55% in size
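Luminescence from the luciferase reporter, measured 30 min after ONE-Glo reagent at room temperature, was the read-out. Beforehand, 2,000 cells per well were exposed for 16 hr at 37 °C to 5-fluorouridine together with compound or vehicle.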
A-T KAP1 phos: qHTS Assay for Identifying a Potential Treatment of Ataxia-Telangiectasia | F2112 A-T fibroblasts, KAP-1 phosphorylation AlphaLISA; neocarzinostatin DNA damage 30 min before lysis | Potency, µM (titrated, usually from 57.5 µM), hits mostly activators | 320,000 compounds, 0.19% hits | AID 485349, 2010; further: nearly all actives have a fitted effect of over 45% in size
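ATM-like activity read as KAP-1 phosphorylation via AlphaLISA donor/acceptor antibody pairs after lysis and 6 hr at 25C. Cells were ATM-null patient fibroblasts (F2112, hTERT), dosed 60 min, then exposed to the DSB inducer NCS for 30 min.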
ELG1 genotox: qHTS screen for small molecules that induce genotoxicity in human embryonic kidney (HEK293T) cells expressing luciferase-tagged ELG1; HEK293T ELG1-luciferase reporter, luminescence, 16 h; Potency, µM (top dose mostly 46 µM), hits mostly activators; 330,000 compounds, 1.3% hits; further: nearly all actives have a fitted effect of over 60% in size
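Screening used a luciferase reporter fused to human ELG1 in HEK293T cells. Luminescence was read on a CCD plate imager after 16 hr exposure and 30 min ONE-Glo incubation.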
Each line names hits and unclear results; the compound was inactive in the other large screens. The call rests on the fitted dose curve; in most records, active means well fitted curve in the direction sought with a large enough effect; inconclusive means small, poorly fitted or top-dose-only effect, or another doubt; inactive means no such curve, though single readings can be large; an effect the other way counts as inactive or inconclusive.

Clc1nc2ccccc2cc1-c1nnn(-c2ccccc2)n1	MCF10A rereplic inconclusive, ELG1 DNA repair inconclusive, ELG1 genotox 16µM
O=C(NNC(=S)Nc1ccc(Cl)cc1)c1ccccc1OC(F)F	SW480 rereplic inconclusive, p53 reactivator inconclusive, ELG1 DNA repair 23.1µM
Cc1cc(S(=O)(=O)NCc2cccnc2)ccc1-n1cnnn1	SW480 rereplic inconclusive, MCF10A rereplic 18.4µM
O=C(COc1cc2oc(=O)cc(-c3ccccc3)c2cc1Cl)NC(Cc1c[nH]c2ccc(O)cc12)C(=O)O (stereo not given)	none
Cc1cc(C)nc(SCC(=O)NNS(=O)(=O)c2ccc(C#N)cc2)n1	SW480 rereplic inconclusive
O=S(=O)(Nc1cc(Sc2cccc3cccnc23)c(O)c2ccccc12)c1ccc(F)cc1	SW480 rereplic 0.731µM, MCF10A rereplic 10.3µM, ELG1 DNA repair 9.2µM
CC(=O)NC(Nc1nc2c(s1)CCCC2)(C(F)(F)F)C(F)(F)F	SW480 rereplic 4.11µM
COc1ccccc1NC(=O)Nc1ccnn1C1CCN(C(=O)c2cccnc2)CC1	none
Cc1ccc(C)c(S(=O)(=O)N2CCN(C(=O)Cn3[nH]c(=O)c4ccccc4c3=O)CC2)c1	SW480 rereplic inconclusive, ELG1 DNA repair inconclusive
CN(C(=O)c1ccc(NC(=O)Cc2ccc(NC(=O)C3CCN(C(=O)C4CC4)CC3)cc2)cc1)C1CCCC1	none (no result: p53 reactivator, ELG1 DNA repair, A-T KAP1 phos, ELG1 genotox)
Cc1cccc(OCCNC(=O)c2ccc(Cl)c(S(=O)(=O)NCc3cccnc3)c2)c1	SW480 rereplic inconclusive, MCF10A rereplic 5.8µM, ELG1 DNA repair inconclusive
COc1ccc2c(c1)OC/C(=C/c1cccs1)C2=O	MCF10A rereplic inconclusive, p53 reactivator inconclusive, ELG1 DNA repair inconclusive, ELG1 genotox 12µM
COC(=O)c1cc(CSc2nc3ccccc3[nH]2)oc1C	p53 reactivator inconclusive, ELG1 DNA repair inconclusive, ELG1 genotox 9.2µM
CCc1ccc(CN(Cc2cccnc2)C(=O)/C=C/c2ccc(OC)cc2)cc1	MCF10A rereplic 18.4µM, ELG1 DNA repair inconclusive
Cc1cccn2c(=O)c3cc(C(=O)O)n(C)c3nc12	ELG1 DNA repair inconclusive
CCOC(=O)C1CCCN(c2ncnc3c2cnn3-c2ccc(Cl)cc2)C1 (stereo not given)	MCF10A rereplic inconclusive, ELG1 DNA repair inconclusive
COc1ccc(-c2cc(C(=O)N3CCN(c4ccccc4F)CC3)c3ccccc3n2)c(OC)c1	ELG1 DNA repair 5.8µM (no result: p53 reactivator)
Cc1ccc(C(=O)CC(=O)c2cc(Cl)ccc2O)cc1	SW480 rereplic inconclusive, MCF10A rereplic inconclusive, p53 reactivator inconclusive, ELG1 DNA repair inconclusive, ELG1 genotox 15µM
Cc1ccc(S(=O)(=O)NCC(c2ccco2)N2CCc3ccccc3C2)cc1 (stereo not given)	none
NS(=O)(=O)c1cc(C(=O)Nc2ccc3c(c2)CCC3)ccc1Cl	p53 reactivator inconclusive, ELG1 DNA repair inconclusive, ELG1 genotox 10µM
CCn1c(CSc2ncccn2)nnc1SCC(=O)N1CCCCC1	none
Cc1ccc(S(=O)(=O)N(C)c2ccc(C(=O)N3CCN(Cc4ccc5c(c4)OCO5)CC3)cc2)cc1	MCF10A rereplic inconclusive, p53 reactivator inconclusive, ELG1 DNA repair 6.51µM
Cc1cccc(C)c1NC(=O)c1cccc2c1C(=O)N(C1CCCCC1)C2	SW480 rereplic inconclusive, MCF10A rereplic inconclusive
Cc1nc(Nc2ccccc2O)c2oc3ccccc3c2n1	none
Cn1c(N)c(C(=O)N/N=C/c2ccccc2)sc1=S	SW480 rereplic inconclusive, MCF10A rereplic 23.1µM
Cc1c(N=C2N=C(NC(=O)Nc3ccc(Cl)cc3)c3ccccc32)c(=O)n(-c2ccccc2)n1C	MCF10A rereplic 16.4µM
COc1ccc(OC)c(NC(=O)C(C#N)=Cc2ccco2)c1	none (no result: p53 reactivator, ELG1 DNA repair, A-T KAP1 phos, ELG1 genotox)
COc1ccc(C(CNC(=O)Cc2cc(OC)c(OC)c(OC)c2)N2CCCC2)cc1 (stereo not given)	none
O=C(OCC1OC(OC(=O)c2cc(O)c(O)c(OC(=O)c3cc(O)c(O)c(O)c3)c2)[C@@H](OC(=O)c2cc(O)c(O)c(OC(=O)c3cc(O)c(O)c(O)c3)c2)C(OC(=O)c2cc(O)c(O)c(OC(=O)c3cc(O)c(O)c(O)c3)c2)C1OC(=O)c1cc(O)c(O)c(OC(=O)c2cc(O)c(O)c(O)c2)c1)c1cc(O)c(O)c(OC(=O)c2cc(O)c(O)c(O)c2)c1 (stereo not given in full)	none (no result: p53 reactivator, ELG1 DNA repair, A-T KAP1 phos, ELG1 genotox)
O=C(N=C1SC2CS(=O)(=O)CC2N1c1ccc(Cl)c(Cl)c1)C1CCCO1 (stereo not given)	SW480 rereplic inconclusive
Cc1ccc(-n2nnc(-c3cnc4ccccc4c3)n2)cc1	ELG1 DNA repair inconclusive, ELG1 genotox 1.6µM
COc1ccc(OC)c(Nc2cc3ccccc3c(=O)[nH]2)c1	SW480 rereplic 20.6µM, MCF10A rereplic 16.4µM (no result: p53 reactivator, ELG1 DNA repair, A-T KAP1 phos, ELG1 genotox)
COc1ccc(-c2c(NC(=O)CC(C)C)n(C)c3ccccc3c2=O)cc1OC	none
COC(=O)Cn1ncc2c(C)n(Cc3ccccc3)c(C)c2c1=O	ELG1 DNA repair inconclusive, ELG1 genotox 21µM
CC(CNC(=O)c1ccccc1Cl)NC(=O)c1ccccc1Cl (stereo not given)	SW480 rereplic inconclusive (no result: p53 reactivator, ELG1 DNA repair, A-T KAP1 phos, ELG1 genotox)
Cc1nn(CC(=O)Nc2ccc3c(c2)nc(CCN2CCCCC2)n3C)c(=O)c2ccccc12	SW480 rereplic inconclusive, MCF10A rereplic 16.4µM
Cc1[nH][nH]c(=O)c1C(c1ccc(-c2cccc(Cl)c2)o1)c1c(C)[nH][nH]c1=O	MCF10A rereplic 18µM, ELG1 DNA repair inconclusive
CSc1cccc(NC(=O)NCc2cccc(CNC(=O)Nc3cccc(SC)c3)c2)c1	MCF10A rereplic 7.31µM
CCOC(=O)C1=CNS(=O)(=O)NC1c1ccc(C(F)(F)F)cc1 (stereo not given)	SW480 rereplic inconclusive
COc1ccc(NC(=O)c2sc(SC)nc2N)cc1	p53 reactivator inconclusive, ELG1 DNA repair inconclusive, ELG1 genotox 18.4µM
C/C(=N/NC(=O)CNC(=O)C1COc2ccccc2O1)c1ccc([N+](=O)[O-])cc1 (stereo not given)	none
CCOc1ccccc1C1N=C(c2ccc(OC)cc2)CC(c2ccccc2O)N1 (stereo not given)	SW480 rereplic inconclusive, MCF10A rereplic inconclusive, p53 reactivator inconclusive, ELG1 DNA repair inconclusive, ELG1 genotox inconclusive
CS(=O)(=O)c1nc(-c2ccc(Br)cc2)cc(-c2ccccc2)c1C#N	SW480 rereplic 3.7µM, MCF10A rereplic 5.8µM, ELG1 DNA repair 16µM
COc1ccc(-c2cc(C(=O)N3CCCC3)c3ccccc3n2)cc1	ELG1 DNA repair inconclusive
CCC(=O)Oc1oc(-c2ccccc2)nc1C=Nc1ccccc1OC	SW480 rereplic inconclusive, MCF10A rereplic 18µM
COc1cc2c(cc1OC)C(C)N(C(=O)c1sccc1C)CC2 (stereo not given)	none
COc1ccc(CN(C)C(=O)c2ccc(COc3ccccc3)cc2)c(OC)c1	SW480 rereplic inconclusive, MCF10A rereplic inconclusive, ELG1 DNA repair inconclusive
Cc1ccccc1Oc1cc(-n2ncc(Cl)c(Cl)c2=O)ncn1	SW480 rereplic inconclusive, MCF10A rereplic 0.73µM, ELG1 DNA repair 5.8µM
Cc1cc(-n2c(SCC(=O)Nc3ccc(F)c(F)c3)nc3n[nH]c(C)c3c2=N)ccc1Cl	SW480 rereplic inconclusive, MCF10A rereplic 2.31µM, A-T KAP1 phos inconclusive
CCc1ccn2cc(-c3ccc4c(c3)OCO4)nc2c1	ELG1 DNA repair inconclusive, ELG1 genotox 0.18µM
CSc1ncccc1C(=O)NNc1cc(Cl)ccc1Cl	none
CC1CC(=O)N(CC(=O)Nc2ccc(Br)cc2)c2ccccc2S1(=O)=O (stereo not given)	none

From PubChem BioAssay
